Assay results as given in paper PMC12864922, “TDP-43 directly inhibits mRNA accumulation in neurites through modulation of mRNA stability”.
Whole data set: some 9,900 sequences, median “r (bound/input frequency ratio)” near 0.7, cut for the highest 2% near 6.5. This excerpt belongs to a sample that is enriched for the highest values.

B1: ENSMUSG00000043670.57|Diras1|205:210 (ssRNA)
RNA: GGGAGUUCUACAGUCCGACGAUCGCUUCGAUAUCCGCAUGCUACCUGCCUCUUCACACCUCCAUAGCUUCAUCCUUUGCAGACCUCUCCCUCUAUAUCUCUUUGCUCCCCCACCCCCAUUCUAUCUGCACCCCACAACCACACACUGGAGGUUUGAUCCCUGUGGAUCUGAAAACAGGGACCUGGCUAAGGAACUGCUCAUCCCAGUCAGGCCCAGAGAGGUUACCUUGCCUCUCCAUCUCUGUCCCACACACCCCAGCCAUGCCCACUGUCCCUGUCCCUCACAUUCUAUCACUGUGACCUCCUCUUGCGGUCGCACUAGUGUGGAAUUCUCGGGUGUCAAGG
B2: ENSMUSG00000032194.139|Kank2 (ssRNA)
RNA: GGGAGUUCUACAGUCCGACGAUCGCUUCGAUAUCCGCAUGCUAGGAAAUGACCAACUUACAAGAAGUUAUGCUGACCUCCCUGUUCCCCACGGGGAGUGCUUGGCAGAGGAGACUACUUCUAGAAAUACUUUCAGACCUACAGACAAAAAAGAAAAAAGGCCAUUCCGGAGUGACUCCCAGCAUCACAGCCCAGAACCUCCUCCUCAAAGGAGAGUAAACAGAGACUGUGAUACUGACCAAGUACAGGCGCUCGCUAUGAAGCCCAUAUGUUCCUGAUUAAGAGCUGGCUGGCCUCAGAGCACCUCUUGCGGUCGCACUAGUGUGGAAUUCUCGGGUGUCAAGG
B3: ENSMUSG00000004113.476|Cacna1b|225:230 (ssRNA)
RNA: GGGAGUUCUACAGUCCGACGAUCGCUUCGAUAUCCGCAUGCUAAGAGAGAGAGAUCCAGUCAUGCAACACAAAUGGGAUCUACUUUUAAACAACAGUCCUUUGACUAGUUUGCUGCCUGAAUAAUAUUUACAAACUAAACUUUGGAUUCUGCUCUUGUUUCUACAAUGAUUUUUUGUAUAAAGCAAAGUCCUUGGAUUAAAUAAAAACAACCCAAAAAAAAAAUCAAAAUCAAAACCCAGGAUGCAACUGGGUGAUACCUGAGGACACACACACUCAGUGCGUCGGUGGAGAGGGUAUACUGCCUCUUGCGGUCGCACUAGUGUGGAAUUCUCGGGUGUCAAGG
B4: ENSMUSG00000090935.398|Synj2bp (ssRNA)
RNA: GGGAGUUCUACAGUCCGACGAUCGCUUCGAUAUCCGCAUGCUAAAUUUCCUUCUUUUCAGUAAAUUGGCCAGACUAUUAUUUUGACAUAAGAUUAUGAAGAGUUUUCCCGACAGUCUAGCAGUCACUUAACAGAUGUUGAUUGCACAUUAGUUUUGUCAGGACACCUUUAUAAAAAGAGAAAUGCACAUAUUUCAUCCAAAGGGACAUUGUGGUUACAGUUAGGAAGGAAACCCUUAAAAUGGAGUUAGUUAUCUAAGUGUAAGUUGUUUAUAUUACAGACAGCAAAAGAAAAUAGCUCCUGACUCUUGCGGUCGCACUAGUGUGGAAUUCUCGGGUGUCAAGG
B5: ENSMUSG00000043670.39|Diras1 (ssRNA)
RNA: GGGAGUUCUACAGUCCGACGAUCGCUUCGAUAUCCGCAUGCUAGCUCCUGCUCCUUCUCCCCCUCCUUCCUUCCUUUGCCUUGCCCCUCCCUCCUCCAUCUCUCUUCCCUCUUCCUGUCCCCACCAGCCUACAGUAAGGUUGGGCUCCAUCCCUGCCUCUUCACACCUCCAUAGCUUCAUCCUUUGCAGACCUCUCCCUCUAUAUCUCUUUGCUCCCCCACCCCCAUUCUAUCUGCACCCCACAACCACACACUGGAGGUUUGAUCCCUGUGGAUCUGAAAACAGGGACCUGGCUAAGGAACUCUCUUGCGGUCGCACUAGUGUGGAAUUCUCGGGUGUCAAGG
B6: ENSMUSG00000061578.1409|Ksr2 (ssRNA)
RNA: GGGAGUUCUACAGUCCGACGAUCGCUUCGAUAUCCGCAUGCUAGGACCUCAGGCCCACUGUUUUCUCCAUGUCUGUCUGUACUGACUGUUGCAGAAUGAGCUGAUGUAUGAUCUUGAUUCUCCAUUUUCCUUCUGGACCACAUGUCUCUUCCUUUUCCUUUUUAGAUCUGUCUUGCUCUCUGUCUCUCUCACUCAUUGCCAACAUGUUGCUGGGAAAGAAUAUUUGAUUUAGAUGCCAAUCAGGAAGGCAAGUAGGAUGGAUGGAUGAGUGAGUGGAUAGGUAGGUAUAUAAAUGGAUGGAUGCUCUUGCGGUCGCACUAGUGUGGAAUUCUCGGGUGUCAAGG
B7: ENSMUSG00000043670.199|Diras1 (ssRNA)
RNA: GGGAGUUCUACAGUCCGACGAUCGCUUCGAUAUCCGCAUGCUAGUCCAGGAGACUUGAGUGGCUCCUGGGCCUGUGUCCCACCCAGAUGAGGGUGACUUAGAAUUCUGUGUUUAUGUGCCUGUGUGUGUGGAUGGGUGUGUGUCUGUCUUGGGAUGGGGUGUUCUUGCACCACUUUGUGUUCUUAGUGAGACCACAGUGUAAGUGGCCGUGUGUGUGUGUGGGGGGGGGCACCUAGACAUUGUGGUGUGUCUGUAUGGCUCUGUGUUUUCAGGGGUGGGUGACACAGGCCUGUCUGAUGAGCACUCUUGCGGUCGCACUAGUGUGGAAUUCUCGGGUGUCAAGG
B8: ENSMUSG00000043670.204|Diras1 (ssRNA)
RNA: GGGAGUUCUACAGUCCGACGAUCGCUUCGAUAUCCGCAUGCUAGUGUCCCACCCAGAUGAGGGUGACUUAGAAUUCUGUGUUUAUGUGCCUGUGUGUGUGGAUGGGUGUGUGUCUGUCUUGGGAUGGGGUGUUCUUGCACCACUUUGUGUUCUUAGUGAGACCACAGUGUAAGUGGCCGUGUGUGUGUGUGGGGGGGGGCACCUAGACAUUGUGGUGUGUCUGUAUGGCUCUGUGUUUUCAGGGGUGGGUGACACAGGCCUGUCUGAUGAGCACCAGGUCUGUUCCAGGCUGUGGCAAGCUGGCUCUUGCGGUCGCACUAGUGUGGAAUUCUCGGGUGUCAAGG

These binders were tested against TDP-43 (Homo sapiens, UniProt Q13148 1-414) (assay: RNA Bind-n-Seq with designed 260-mer pool; 25 mM Tris-HCl, 150 mM KCl, 3 mM MgCl2, BSA (printed 500 mg/mL), 20 units/mL SUPERase IN; pH not stated; 500 nM RNA pool, 1 h, 4 C; TDP-43 5, 50, 500 nM; high values mean tight binding). Conditions: protein: recombinant; tags: SBP (GST cleaved off with PreScission; pGEX-GST-SBP).
Chain of TDP-43 (Q13148 whole entry): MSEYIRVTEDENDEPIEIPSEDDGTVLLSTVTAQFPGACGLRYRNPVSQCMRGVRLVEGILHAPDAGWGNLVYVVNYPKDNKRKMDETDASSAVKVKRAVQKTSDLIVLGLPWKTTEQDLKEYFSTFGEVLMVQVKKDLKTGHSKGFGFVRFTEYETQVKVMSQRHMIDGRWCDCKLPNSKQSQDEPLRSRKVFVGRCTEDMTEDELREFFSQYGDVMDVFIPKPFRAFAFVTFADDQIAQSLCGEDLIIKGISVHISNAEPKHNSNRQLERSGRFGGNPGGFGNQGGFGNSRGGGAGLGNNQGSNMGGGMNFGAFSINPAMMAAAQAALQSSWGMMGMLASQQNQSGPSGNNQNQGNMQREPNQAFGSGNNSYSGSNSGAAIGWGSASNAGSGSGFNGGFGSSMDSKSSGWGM
Procedure, shortened: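 For each oligo, R gives binding as its mapped-read-normalized abundance after pulldown divided by its abundance in input. Bead-captured SBP-tagged TDP-43 (5, 50 or 500 nM) was incubated with 500 nM of an in vitro-transcribed 260-nt 3′ UTR oligo pool for 1 h at 4 °C in 25 mM Tris-HCl, 150 mM KCl, 3 mM MgCl2, BSA and SUPERase IN on streptavidin beads. Washed, biotin-eluted RNA was reverse transcribed, PCR-amplified and sequenced.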
In the case of B1, the binding signal is reported as 2.63 R (bound/input frequency ratio).
With B2 the binding signal was 0.307 R (bound/input frequency ratio).
In the case of B3, the binding signal is reported as 0.46 R (bound/input frequency ratio).
With B4 the binding signal was 0.033 R (bound/input frequency ratio).
B5 was tested, and the binding signal was 5.05 R (bound/input frequency ratio).
For B6, the binding signal was 1.55 R (bound/input frequency ratio).
B7 was tested, and the binding signal was 5.44 R (bound/input frequency ratio).
B8 was tested, and the binding signal was 6.58 R (bound/input frequency ratio).
